Measurements taken from PubChem BioAssay AID1259341 (Broad Institute, 2017).
Unmarked numbers belong to inactive results. The source made the active and inactive calls.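 How the source made its calls: active means activity change under -35% in any replicate well, with more than 20 beads read in that well; inactive means the rest.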

Target: Caspase recruitment domain-containing protein 9 (Homo sapiens) + E3 ubiquitin-protein ligase TRIM62 (Homo sapiens) (UniProt Q9H257+Q9BVG3)
Assay: disruptors of CARD9-TRIM62 binding, primary screen, cell lysate, HEK293FT lysates, Luminex bead ELISA (AID 1259341);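 further: PE anti-Flag signal of Flag-CARD9 captured by myc-TRIM62 beads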
Settings: PE fluorescence, active compounds read low, concentration not given here

Caspase recruitment domain-containing protein 9 (Homo sapiens) + E3 ubiquitin-protein ligase TRIM62 (Homo sapiens), sequence (Q9BVG3 whole entry, looked up, the tested form may be a part): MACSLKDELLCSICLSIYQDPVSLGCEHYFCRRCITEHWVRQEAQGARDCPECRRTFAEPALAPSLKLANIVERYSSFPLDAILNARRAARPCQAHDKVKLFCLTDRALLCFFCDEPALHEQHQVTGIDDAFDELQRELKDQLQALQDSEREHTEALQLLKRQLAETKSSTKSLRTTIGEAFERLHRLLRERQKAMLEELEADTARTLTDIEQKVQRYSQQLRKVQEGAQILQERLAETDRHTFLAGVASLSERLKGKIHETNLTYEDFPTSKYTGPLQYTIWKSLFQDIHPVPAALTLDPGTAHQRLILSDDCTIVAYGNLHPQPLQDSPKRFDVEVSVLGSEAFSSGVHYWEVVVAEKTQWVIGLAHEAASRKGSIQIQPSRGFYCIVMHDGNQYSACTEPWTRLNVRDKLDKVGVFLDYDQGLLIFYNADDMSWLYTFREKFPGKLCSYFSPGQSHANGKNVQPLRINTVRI
Caspase recruitment domain-containing protein 9 (Homo sapiens) + E3 ubiquitin-protein ligase TRIM62 (Homo sapiens), sequence (Q9H257 whole entry, looked up, the tested form may be a part): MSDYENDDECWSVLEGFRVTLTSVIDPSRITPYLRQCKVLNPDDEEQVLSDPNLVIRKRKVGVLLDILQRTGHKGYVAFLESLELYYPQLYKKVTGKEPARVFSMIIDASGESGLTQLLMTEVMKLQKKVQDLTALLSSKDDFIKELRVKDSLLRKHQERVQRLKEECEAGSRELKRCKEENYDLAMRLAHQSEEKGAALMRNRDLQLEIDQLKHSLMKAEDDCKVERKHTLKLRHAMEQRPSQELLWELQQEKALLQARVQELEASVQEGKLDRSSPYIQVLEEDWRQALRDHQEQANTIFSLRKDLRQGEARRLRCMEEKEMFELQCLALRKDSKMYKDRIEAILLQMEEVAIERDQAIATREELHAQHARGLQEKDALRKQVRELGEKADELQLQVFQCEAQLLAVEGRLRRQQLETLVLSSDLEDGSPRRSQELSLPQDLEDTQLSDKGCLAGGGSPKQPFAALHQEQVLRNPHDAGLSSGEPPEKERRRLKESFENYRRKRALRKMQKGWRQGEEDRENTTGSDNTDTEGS

COc1ccc(S(=O)(=O)Nc2ccc3c(c2)C(=O)N([C@H](C)CO)C[C@H](C)[C@@H](CN(C)C(=O)C2CCCCC2)OCCCC[C@H](C)O3)cc1
activity change, negative = inhibition: -4.07%

NC(=O)C1(N2CCCCC2)CCN(c2ncc(NC(=O)c3ccccc3F)cc2C(=O)O)CC1
activity change, negative = inhibition: -10.2%

CCOC(=O)/C=C/S(=O)(=O)c1ccc(NC(C)=O)cc1
activity change, negative = inhibition: -8.13%

O=C(NCCCN1CCOCC1)c1cc(-c2ccco2)nc2ccccc12
activity change, negative = inhibition: -23.9%

CC1(C)Cc2ccccc2-c2nc(-c3ccccc3)oc(=O)c21
activity change, negative = inhibition: -0.338%

N#Cc1sc2nc(-c3ccccc3)cc(-c3ccco3)c2c1N
activity change, negative = inhibition: 2.21%

Cc1cccc(NC(=O)Cc2coc3ccc4ccccc4c23)n1
activity change, negative = inhibition: -0.738%

NC(=O)C1(N2CCCCC2)CCN(c2ncc(NC(=O)c3ccccc3)cc2C(=O)O)CC1
activity change, negative = inhibition: -57.3% (active)

O=C(Nc1ncccc1O)c1ccc(OCC2CCCO2)cc1 (stereo unspecified)
activity change, negative = inhibition: 2.58%

COc1ccc(S(=O)(=O)N2CCOCC2)cc1NC(=O)c1cccc(-n2cccc2)c1
activity change, negative = inhibition: -8.72%

O=C(CCCN1C(=O)NC2(CCCC2)C1=O)Nc1ccc(F)cc1
activity change, negative = inhibition: 23.8%

C[C@H](CO)N1C[C@H](C)[C@@H](CN(C)C(=O)C2CCCCC2)OCCCC[C@H](C)Oc2ccc(NS(=O)(=O)c3cccs3)cc2C1=O
activity change, negative = inhibition: 6.34%

O=C(Nc1nccs1)c1cc(-c2ccco2)nc2ccccc12
activity change, negative = inhibition: -0.894%

COc1ccc(-n2c(C)c3c(OC)cccc(=O)c3c2C)cc1
activity change, negative = inhibition: 3.94%

O=C(NCc1cccnc1)c1ccccc1-c1nc(-c2ccccc2)no1
activity change, negative = inhibition: -1.01%

O=C(O)COc1ccc(-n2cccc2)cc1
activity change, negative = inhibition: -1.45%

COc1ccc(-c2nnc(-c3nc(Nc4ccc(NC(C)=O)cc4)c4ccccc4n3)o2)cc1
activity change, negative = inhibition: 9.87%

CCOc1ccc(CNc2nc(-c3nnc(-c4ccc(F)cc4)o3)nc3ccccc23)cc1
activity change, negative = inhibition: 14.1%

Cc1cccc(Nc2nc(C(=O)Nc3cc(F)ccc3F)nc3ccccc23)c1
activity change, negative = inhibition: 1.63%

O=C(Nc1ccc2oc(-c3cccnc3)nc2c1)c1ccc2c(c1)OCCO2
activity change, negative = inhibition: 4.18%

Cc1ccc(-c2nn(-c3ccccc3)cc2CN(Cc2ccccc2)C(=O)CCC(=O)O)o1
activity change, negative = inhibition: 7.87%

O=C(O)c1ccc2nc(-c3ccco3)c(-c3ccco3)nc2c1
activity change, negative = inhibition: -13.9%

COCCn1c(C)cc(-c2csc(N)n2)c1C
activity change, negative = inhibition: 0.765%

COc1cc(N)c(Cc2nccc3cc(OC)c(OC)cc23)cc1OC
activity change, negative = inhibition: 1.93%

O=[N+]([O-])c1c(NCCCO)cc(SCc2ccco2)c2nonc12
activity change, negative = inhibition: 15.3%

COc1ccc(N2Cc3cccc(C(=O)NC(C)CCc4ccco4)c3C2=O)cc1 (stereo unspecified)
activity change, negative = inhibition: 0.962%

O=C1c2ccccc2S(=O)(=O)N1Cc1cccc(S(=O)(=O)N2CCOCC2)c1
activity change, negative = inhibition: 5.11%

Cc1ccc(N2NC(c3ccc(Br)cc3)=CCC2=O)cc1
activity change, negative = inhibition: -5.75%

CCCOc1ccc(CCC(=O)O)cc1
activity change, negative = inhibition: -3.23%

CCN1CCN(C(=O)c2cc(-c3ccco3)nc3ccccc23)CC1
activity change, negative = inhibition: 4.84%

CC1CCN(c2nc(-c3ccco3)c3c(c2C#N)CC(C)(C)OC3)CC1
activity change, negative = inhibition: 5.51%

CC1(C)Cc2c(c(N3CCOCC3)nc3sc(C(=O)NCc4ccco4)c(N)c23)CO1
activity change, negative = inhibition: -2.46%

C[C@H](CO)N1C[C@H](C)[C@@H](CN(C)C(=O)C2CCCCC2)OCCCC[C@H](C)Oc2ccc(NS(C)(=O)=O)cc2C1=O
activity change, negative = inhibition: 9.86%

O=C(CC1Nc2ccccc2OC1=O)Nc1ccc(Cl)cc1 (stereo unspecified)
activity change, negative = inhibition: 13.8%

O=C1c2cccnc2C(=O)N1Cc1ccc(S(=O)(=O)NCc2ccco2)cc1
activity change, negative = inhibition: 29.2%

Cc1c(/C=C/c2nc3ccccc3c(=O)n2-c2ccccn2)c2ccccc2n1C
activity change, negative = inhibition: -1.2%
